Screening data: PubChem BioAssay, several laboratories
PfM18AAP inh: blocks P. falciparum M18 aspartyl aminopeptidase. recombinant PfM18AAP, H-Glu-NHMec fluorogenic cleavage. inhibition, % at 7.35 µM. 290,000 compounds, 1.2% hits. AID 1822;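 active means inhibition above the campaign mean inhibition over all tested compounds plus 3 SD, cut at about 28% in these data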;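 further: 0% = plate median of test compound wells and 100% = 2 mM ZnCl2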
Granule exo inh: blocks lytic granule exocytosis | AID 651702 | TALL-104 LAMP-1 surface exposure, flow cytometry; cells stimulated with thapsigargin and PMA | 360,000 compounds, 0.66% hits | inhibition, % at 10 µM;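 active means inhibition above about 55%, limit read from the data; inconclusive means no clear call, values can overlap the other calls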
ABHD5-PLIN5 inh: blocks binding of human ABHD5 to perilipin-5; inhibition, % at 4 µM; AID 602281; Q00G26+Q8WTS1; Split G. princeps luciferase complementation, luminescence, 4 h; 360,000 compounds, 0.78% hits;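 active means inhibition above the mean inhibition across every tested compound plus 3 SD, cut at about 22% in these data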;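 further: 0% = DMSO only wells and the 100% control is not disclosed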
Target sequence (Q00G26 whole entry, looked up): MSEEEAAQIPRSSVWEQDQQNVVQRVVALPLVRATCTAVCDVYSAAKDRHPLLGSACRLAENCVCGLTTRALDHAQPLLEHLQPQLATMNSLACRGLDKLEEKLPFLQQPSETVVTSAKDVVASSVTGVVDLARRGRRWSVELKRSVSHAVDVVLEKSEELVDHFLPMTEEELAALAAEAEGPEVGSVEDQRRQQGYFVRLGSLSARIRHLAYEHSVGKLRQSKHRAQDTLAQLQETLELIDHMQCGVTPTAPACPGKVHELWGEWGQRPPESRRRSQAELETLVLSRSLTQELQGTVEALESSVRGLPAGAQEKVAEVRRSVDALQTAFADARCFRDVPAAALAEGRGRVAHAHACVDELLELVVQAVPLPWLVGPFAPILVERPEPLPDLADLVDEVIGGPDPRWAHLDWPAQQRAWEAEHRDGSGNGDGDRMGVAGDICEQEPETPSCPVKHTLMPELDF
Target sequence (Q8WTS1 whole entry, looked up): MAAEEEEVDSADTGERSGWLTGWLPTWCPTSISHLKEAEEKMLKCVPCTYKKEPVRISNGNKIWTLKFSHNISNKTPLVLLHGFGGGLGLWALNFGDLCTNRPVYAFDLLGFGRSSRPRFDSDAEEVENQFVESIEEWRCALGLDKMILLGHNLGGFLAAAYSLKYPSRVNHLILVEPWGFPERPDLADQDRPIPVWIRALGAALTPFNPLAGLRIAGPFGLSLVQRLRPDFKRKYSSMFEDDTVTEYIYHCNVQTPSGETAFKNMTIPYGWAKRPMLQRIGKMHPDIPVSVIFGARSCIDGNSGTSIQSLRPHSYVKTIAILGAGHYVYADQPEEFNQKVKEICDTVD
Rce1 inh: yeast Ras-converting enzyme inhibition. Q03530. yeast membranes, quenched prenylated peptide cleavage fluorescence. calls only. 290,000 compounds, 0.27% hits;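 active means fall in fluorescence gain of 50% or more versus controls, with final raw signal at or below 3038400; inconclusive means same 50% fall but final raw signal above 3038400; inactive means fall in fluorescence gain under 50%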;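 further: plate controls were neutral control wells for no effect and wells lacking membranes for full effect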
Platelet DG rel: platelet dense granule release activity; human platelet-rich plasma, SFLLRN dense granule ATP release, luminescence; 300,000 compounds, 0.22% hits; inhibition, %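 (compounds screened at 7.5 µM in platelet-rich plasma)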;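 active means mean replicate score, as percent of positive control, at or above 50; inconclusive means mean below 50 but at least one replicate at or above 50; inactive means mean and every replicate below 50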
Exocytosis CP01: blocks lytic granule exocytosis | inhibition, % at 10 µM | TALL-104 cells, LAMP-1 externalization, flow cytometry; stimulated with PMA plus thapsigargin | shares compounds with Granule exo inh | AID 651954 | 1,500 compounds, 11% hits; in the data active means inhibition above about 60%;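 further: 0% = stimulated vehicle wells and 100% = unstimulated wells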
* = called active by the depositor. Most compounds without a hit are left out; they make up all but 2.6% or so of the library.

Screening CC(C)Oc1ccc2nnnn2n1 returned PfM18AAP inh 0.3, Granule exo inh -2.8, ABHD5-PLIN5 inh -2.2, Rce1 inh inactive and Platelet DG rel 4.2.
COc1ccccc1NC(=O)C(C)N(C)Cc1ccc(Cl)s1 (stereo not given) was read as PfM18AAP inh 10.4, Granule exo inh 58.1*, ABHD5-PLIN5 inh -11.1, Rce1 inh inactive, Platelet DG rel -2.0 and Exocytosis CP01 -5.1.
For CCCc1ccc(S(=O)(=O)N(C)S(=O)(=O)c2ccc(F)cc2)cc1 the results were PfM18AAP inh -2.7, Granule exo inh 69.8*, ABHD5-PLIN5 inh -6.7, Rce1 inh inactive, Platelet DG rel 24.3 and Exocytosis CP01 -12.7.
Screening CCc1sc(C(=O)Nc2nc(-c3ccccn3)cs2)cc1C returned Granule exo inh -0.7 and ABHD5-PLIN5 inh 1.6.
`Cc1ccc(N=C2NC(=O)/C(=C/c3cccs3)S2)cc1C` gave PfM18AAP inh -4.8, Granule exo inh 4.6, ABHD5-PLIN5 inh -0.3, Rce1 inh inactive and Platelet DG rel 3.3.
For CCCCN(CCCNC(=O)CN1C(=O)COc2ccc(S(=O)(=O)N3CCC(C)CC3)cc21)Cc1ccccc1 the results were PfM18AAP inh -3.1, Granule exo inh 60.2*, ABHD5-PLIN5 inh 9.9, Rce1 inh inactive, Platelet DG rel 13.1 and Exocytosis CP01 -3.5.
For Cc1ccn2cc(-c3ccc(NC(=O)c4ccco4)cc3)nc2c1 the results were PfM18AAP inh 0.8, Granule exo inh 85.4*, ABHD5-PLIN5 inh 2.1, Rce1 inh inactive, Platelet DG rel 6.3 and Exocytosis CP01 -3.7.
`CCN(CC)CCSc1nnc2c3ccccc3n(CCc3ccccc3)c2n1` gave PfM18AAP inh 7.6, Granule exo inh 60.1*, ABHD5-PLIN5 inh 4.6, Rce1 inh inactive, Platelet DG rel 2.6 and Exocytosis CP01 -13.6.
`COc1cc(CC2COC(c3ccc(O)c(OC)c3)C2COC(C)=O)ccc1O` (stereo not given) gave Granule exo inh -1.7 and ABHD5-PLIN5 inh 0.6.
For CC(C)(C)C(=O)NC(=O)Nc1ccccc1C(F)(F)F the results were PfM18AAP inh -7.9, Granule exo inh 109.4*, ABHD5-PLIN5 inh -1.1, Rce1 inh inactive, Platelet DG rel -9.4 and Exocytosis CP01 -8.7.
Screening CC(C)c1ccc2nc3sc(C(=O)N4CCc5ccccc5C4)c(N)c3cc2c1 returned PfM18AAP inh 8.0, Granule exo inh 5.5, ABHD5-PLIN5 inh -7.0, Rce1 inh inactive and Platelet DG rel 3.7.
O=C(Nc1cccc2nsnc12)c1ccc(-c2cccc(Cl)c2)o1 was read as PfM18AAP inh -27.4, Granule exo inh 91.8*, ABHD5-PLIN5 inh 13.8 and Exocytosis CP01 -6.2.
Screening O=C(N/N=C/c1ccccc1Cl)c1n[nH]c2c1CCCC2 returned PfM18AAP inh -8.0, Granule exo inh -20.1, ABHD5-PLIN5 inh 2.3, Rce1 inh inactive and Platelet DG rel 21.7.
Cc1ccc(S(=O)(=O)N2CCC(=O)N(C(COCc3ccccc3)Cc3ccccc3)CC2)cc1 (stereo not given) was read as PfM18AAP inh -10.1, Granule exo inh 89.8*, ABHD5-PLIN5 inh -4.6, Rce1 inh inactive, Platelet DG rel 6.9 and Exocytosis CP01 -2.4.
For COc1ccc(F)cc1CN1CCN(c2ncnc3scc(-c4ccccc4)c23)CC1 the results were PfM18AAP inh -0.9, Granule exo inh 70.0*, ABHD5-PLIN5 inh -11.7, Rce1 inh inactive, Platelet DG rel -2.2 and Exocytosis CP01 9.8.
O=C(N/N=C/c1ccc(-c2cccc([N+](=O)[O-])c2)o1)c1ccc([N+](=O)[O-])cc1 was read as PfM18AAP inh 1.6, Granule exo inh 1.0, ABHD5-PLIN5 inh -2.0, Rce1 inh inactive and Platelet DG rel -2.6.
Screening N#CC1=C(S)N(c2ccc(F)cc2)C(c2ccco2)NC1=O (stereo not given) returned PfM18AAP inh 12.5, Granule exo inh 5.6, ABHD5-PLIN5 inh -13.7, Rce1 inh inactive and Platelet DG rel -6.2.
O=[N+]([O-])c1ccc2c(c1)C(N1CCN(CCO)CC1)Cc1ccc(F)cc1S2 (stereo not given) was read as Granule exo inh 16.1 and ABHD5-PLIN5 inh 8.2.
`CCOC(=O)Cn1c(=O)oc2cc(S(=O)(=O)N(C)c3ccc(OC)cc3)ccc21` gave PfM18AAP inh -6.3, Granule exo inh 59.3*, ABHD5-PLIN5 inh 1.0, Rce1 inh inactive, Platelet DG rel 1.8 and Exocytosis CP01 -4.3.
